Test results taken from the supplement of paper PMC10849652.
Targets with a hit are over-represented here; the source holds about 8,800 in all. About 0.5% of all pairs of compound and target were hits. Values without a mark were called inactive.

Columns and labels:
Assay in all cases: log2 fold change, soluble protein after heating vs DMSO (PISA); higher = thermal stabilisation; K562 lysate, 10 uM; active = over 0.2 and 3.5 SD of the protein, either way, in both replicates (recomputed)
vemurafenib = compound: CCCS(=O)(=O)Nc1ccc(F)c(C(=O)c2c[nH]c3ncc(-c4ccc(Cl)cc4)cc23)c1F [vemurafenib]
How it was run: (§1)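 The values are log-two fold changes in thermal stability compared with solvent controls and come from duplicates. They were obtained by TMTpro 16plex LC-MS/MS, with channel sums equalised, on the supernatant after 21,000xg for 90 min. That supernatant came from crude K562 extract at 1 mg/mL protein treated with 10 μM compound for 30 min, heated for 3 min across 48°C-58°C, pooled and brought to 0.5% NP-40 at 4°C.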

[1] = compound: CCCS(=O)(=O)Nc1ccc(F)c(C(=O)c2c[nH]c3ncc(Cl)cc23)c1F
How it was run: as §1

barasertib = compound: CCN(CCCOc1ccc2c(Nc3cc(CC(=O)Nc4cccc(F)c4)[nH]n3)ncnc2c1)CCOP(=O)(O)O [barasertib]
How it was run: as §1

[2] = compound: CC[C@@H]1C(=O)N(C)c2cnc(Nc3ccc(C(=O)NC4CCN(C)CC4)cc3OC)nc2N1C1CCCC1
How it was run: as §1

volasertib = compound: CC[C@@H]1C(=O)N(C)c2cnc(Nc3ccc(C(=O)N[C@H]4CC[C@H](N5CCN(CC6CC6)CC5)CC4)cc3OC)nc2N1C(C)C [volasertib]
How it was run: as §1

[3] = compound: CCn1c(C(=O)N(C2CC2)C2CC2)cc2c3c(ncn3C)c(Nc3cc(C)n(C)n3)nc21
How it was run: as §1

[4] = compound: CCn1cc(-c2ccnc3[nH]c(-c4cccc(CN(C)C)c4)cc23)c(-c2ccc(NC(=O)N(C)C)cc2)n1
How it was run: as §1

[5] = compound: CN1CCC(CNc2ccc3ncc(-c4cccc(OC(F)(F)F)c4)n3n2)CC1
How it was run: as §1

saracatinib = compound: CN1CCN(CCOc2cc(OC3CCOCC3)c3c(Nc4c(Cl)ccc5c4OCO5)ncnc3c2)CC1 [saracatinib]
How it was run: as §1

sotrastaurin = compound: CN1CCN(c2nc(C3=C(c4c[nH]c5ccccc45)C(=O)NC3=O)c3ccccc3n2)CC1 [sotrastaurin]
How it was run: as §1

alvocidib = compound: CN1CC[C@H](c2c(O)cc(O)c3c(=O)cc(-c4ccccc4Cl)oc23)[C@H](O)C1 [alvocidib]
How it was run: as §1

Tubastatin A = compound: CN1CCc2c(c3ccccc3n2Cc2ccc(C(=O)NO)cc2)C1 [Tubastatin A]
How it was run: as §1

[6] = compound: CNC(=O)C1=CC=CC=C1NC2=NC(=NC=C2Cl)NC3=C(C=C(C=C3)N4CCOCC4)OC
How it was run: as §1

defactinib = compound: CNC(=O)c1ccc(Nc2ncc(C(F)(F)F)c(NCc3nccnc3N(C)S(C)(=O)=O)n2)cc1 [defactinib]
How it was run: as §1

[7] = compound: CNc1nc(-c2ccc3c(N)n[nH]c3c2)cc(N2C[C@@H](C(=O)NC3CCCCC3)CC[C@H]2C)n1
How it was run: as §1

encorafenib = compound: COC(=O)N[C@@H](C)CNc1nccc(-c2cn(C(C)C)nc2-c2cc(Cl)cc(NS(C)(=O)=O)c2F)n1 [encorafenib]
How it was run: as §1

[8] = compound: COC(=O)[C@H](CCSC)NC(=O)C1=C(C=C(C=C1)NC[C@H](CS)N)C2=CC=CC=C2
How it was run: as §1

alisertib = compound: COc1cc(Nc2ncc3c(n2)-c2ccc(Cl)cc2C(c2c(F)cccc2OC)=NC3)ccc1C(=O)O [alisertib]
How it was run: as §1

[9] = compound: COc1cc2nc(-c3cc(F)ccc3O)nc(N[C@@H]3CNC[C@H]3C(C)(C)O)c2cc1OC
How it was run: as §1

gefitinib = compound: COc1cc2ncnc(Nc3ccc(F)c(Cl)c3)c2cc1OCCCN1CCOCC1 [gefitinib]
How it was run: as §1

UniProt Q7Z4H7, sequence (Q7Z4H7 whole entry, looked up): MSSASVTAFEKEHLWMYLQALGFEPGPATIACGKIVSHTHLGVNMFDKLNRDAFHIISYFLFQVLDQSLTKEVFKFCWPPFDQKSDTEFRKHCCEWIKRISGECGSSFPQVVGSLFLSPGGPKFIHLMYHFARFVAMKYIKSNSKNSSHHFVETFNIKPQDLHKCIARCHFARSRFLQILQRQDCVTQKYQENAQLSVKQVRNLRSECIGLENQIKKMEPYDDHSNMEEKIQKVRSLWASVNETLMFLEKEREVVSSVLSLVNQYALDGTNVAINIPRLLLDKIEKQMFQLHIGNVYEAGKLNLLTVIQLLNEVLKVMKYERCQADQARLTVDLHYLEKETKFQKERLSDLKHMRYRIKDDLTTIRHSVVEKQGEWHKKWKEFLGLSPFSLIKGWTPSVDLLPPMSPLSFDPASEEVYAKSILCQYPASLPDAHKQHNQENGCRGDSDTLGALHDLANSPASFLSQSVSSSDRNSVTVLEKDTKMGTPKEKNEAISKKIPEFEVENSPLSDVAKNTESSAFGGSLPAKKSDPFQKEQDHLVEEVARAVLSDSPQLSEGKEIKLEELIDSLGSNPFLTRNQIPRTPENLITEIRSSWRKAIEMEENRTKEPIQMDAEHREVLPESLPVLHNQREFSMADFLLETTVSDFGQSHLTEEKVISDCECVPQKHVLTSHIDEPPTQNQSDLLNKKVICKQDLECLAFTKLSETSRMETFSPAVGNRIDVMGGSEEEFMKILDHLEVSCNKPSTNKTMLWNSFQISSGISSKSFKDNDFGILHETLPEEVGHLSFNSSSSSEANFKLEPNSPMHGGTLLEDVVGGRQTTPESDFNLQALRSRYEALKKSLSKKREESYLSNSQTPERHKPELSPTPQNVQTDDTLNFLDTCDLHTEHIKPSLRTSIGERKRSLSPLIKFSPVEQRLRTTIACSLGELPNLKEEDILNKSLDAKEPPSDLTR
UniProt P15104, sequence (P15104 whole entry, looked up): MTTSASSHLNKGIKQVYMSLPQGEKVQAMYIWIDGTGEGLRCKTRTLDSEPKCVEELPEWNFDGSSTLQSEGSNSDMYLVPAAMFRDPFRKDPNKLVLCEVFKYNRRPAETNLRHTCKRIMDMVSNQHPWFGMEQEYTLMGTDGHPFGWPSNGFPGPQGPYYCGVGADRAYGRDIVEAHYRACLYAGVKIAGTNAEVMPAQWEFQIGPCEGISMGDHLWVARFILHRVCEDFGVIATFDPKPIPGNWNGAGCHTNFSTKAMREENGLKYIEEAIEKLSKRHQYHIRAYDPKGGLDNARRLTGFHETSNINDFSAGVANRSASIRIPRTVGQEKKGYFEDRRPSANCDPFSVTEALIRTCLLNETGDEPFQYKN
UniProt Q99714, sequence (Q99714 whole entry, looked up): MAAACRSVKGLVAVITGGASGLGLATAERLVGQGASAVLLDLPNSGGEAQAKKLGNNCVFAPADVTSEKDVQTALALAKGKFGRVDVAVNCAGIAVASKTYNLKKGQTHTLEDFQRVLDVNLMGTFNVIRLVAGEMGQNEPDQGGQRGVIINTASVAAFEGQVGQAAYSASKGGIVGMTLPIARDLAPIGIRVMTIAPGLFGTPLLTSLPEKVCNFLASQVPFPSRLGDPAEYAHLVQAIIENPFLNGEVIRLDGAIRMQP
UniProt O15357, sequence (O15357 whole entry, looked up): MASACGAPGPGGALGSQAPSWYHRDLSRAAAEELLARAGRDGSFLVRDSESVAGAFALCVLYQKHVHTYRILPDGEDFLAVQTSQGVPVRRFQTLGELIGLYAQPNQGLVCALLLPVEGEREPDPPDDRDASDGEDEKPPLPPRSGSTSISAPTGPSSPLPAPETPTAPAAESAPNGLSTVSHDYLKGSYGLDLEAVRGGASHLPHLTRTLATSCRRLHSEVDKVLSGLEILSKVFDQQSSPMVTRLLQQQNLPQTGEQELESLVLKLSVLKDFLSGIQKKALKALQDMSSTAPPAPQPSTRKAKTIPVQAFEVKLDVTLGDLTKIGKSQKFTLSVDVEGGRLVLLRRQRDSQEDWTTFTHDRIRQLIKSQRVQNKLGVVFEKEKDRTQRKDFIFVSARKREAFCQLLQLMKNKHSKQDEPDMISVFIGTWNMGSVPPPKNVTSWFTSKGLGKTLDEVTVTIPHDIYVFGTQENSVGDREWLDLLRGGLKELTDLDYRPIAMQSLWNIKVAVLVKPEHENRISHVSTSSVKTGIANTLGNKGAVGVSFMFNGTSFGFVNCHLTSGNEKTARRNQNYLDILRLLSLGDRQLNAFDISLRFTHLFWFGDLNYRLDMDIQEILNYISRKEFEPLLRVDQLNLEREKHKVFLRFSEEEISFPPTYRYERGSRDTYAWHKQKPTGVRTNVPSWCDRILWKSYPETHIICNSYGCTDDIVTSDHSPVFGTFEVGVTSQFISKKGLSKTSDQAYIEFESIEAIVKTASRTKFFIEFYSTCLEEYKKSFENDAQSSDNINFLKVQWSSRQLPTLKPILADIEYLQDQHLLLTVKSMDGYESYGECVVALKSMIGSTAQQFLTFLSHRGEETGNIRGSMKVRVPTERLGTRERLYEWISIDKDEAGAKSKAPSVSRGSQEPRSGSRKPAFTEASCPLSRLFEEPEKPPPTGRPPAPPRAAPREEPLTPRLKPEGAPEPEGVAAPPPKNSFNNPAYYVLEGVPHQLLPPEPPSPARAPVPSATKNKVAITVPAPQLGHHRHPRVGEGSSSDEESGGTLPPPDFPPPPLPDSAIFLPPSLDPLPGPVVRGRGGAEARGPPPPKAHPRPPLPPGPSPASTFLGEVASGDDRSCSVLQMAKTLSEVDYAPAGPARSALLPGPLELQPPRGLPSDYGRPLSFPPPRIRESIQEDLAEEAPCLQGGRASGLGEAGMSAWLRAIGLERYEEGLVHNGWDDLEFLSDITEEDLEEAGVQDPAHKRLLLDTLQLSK
UniProt O15550, sequence (O15550 whole entry, looked up): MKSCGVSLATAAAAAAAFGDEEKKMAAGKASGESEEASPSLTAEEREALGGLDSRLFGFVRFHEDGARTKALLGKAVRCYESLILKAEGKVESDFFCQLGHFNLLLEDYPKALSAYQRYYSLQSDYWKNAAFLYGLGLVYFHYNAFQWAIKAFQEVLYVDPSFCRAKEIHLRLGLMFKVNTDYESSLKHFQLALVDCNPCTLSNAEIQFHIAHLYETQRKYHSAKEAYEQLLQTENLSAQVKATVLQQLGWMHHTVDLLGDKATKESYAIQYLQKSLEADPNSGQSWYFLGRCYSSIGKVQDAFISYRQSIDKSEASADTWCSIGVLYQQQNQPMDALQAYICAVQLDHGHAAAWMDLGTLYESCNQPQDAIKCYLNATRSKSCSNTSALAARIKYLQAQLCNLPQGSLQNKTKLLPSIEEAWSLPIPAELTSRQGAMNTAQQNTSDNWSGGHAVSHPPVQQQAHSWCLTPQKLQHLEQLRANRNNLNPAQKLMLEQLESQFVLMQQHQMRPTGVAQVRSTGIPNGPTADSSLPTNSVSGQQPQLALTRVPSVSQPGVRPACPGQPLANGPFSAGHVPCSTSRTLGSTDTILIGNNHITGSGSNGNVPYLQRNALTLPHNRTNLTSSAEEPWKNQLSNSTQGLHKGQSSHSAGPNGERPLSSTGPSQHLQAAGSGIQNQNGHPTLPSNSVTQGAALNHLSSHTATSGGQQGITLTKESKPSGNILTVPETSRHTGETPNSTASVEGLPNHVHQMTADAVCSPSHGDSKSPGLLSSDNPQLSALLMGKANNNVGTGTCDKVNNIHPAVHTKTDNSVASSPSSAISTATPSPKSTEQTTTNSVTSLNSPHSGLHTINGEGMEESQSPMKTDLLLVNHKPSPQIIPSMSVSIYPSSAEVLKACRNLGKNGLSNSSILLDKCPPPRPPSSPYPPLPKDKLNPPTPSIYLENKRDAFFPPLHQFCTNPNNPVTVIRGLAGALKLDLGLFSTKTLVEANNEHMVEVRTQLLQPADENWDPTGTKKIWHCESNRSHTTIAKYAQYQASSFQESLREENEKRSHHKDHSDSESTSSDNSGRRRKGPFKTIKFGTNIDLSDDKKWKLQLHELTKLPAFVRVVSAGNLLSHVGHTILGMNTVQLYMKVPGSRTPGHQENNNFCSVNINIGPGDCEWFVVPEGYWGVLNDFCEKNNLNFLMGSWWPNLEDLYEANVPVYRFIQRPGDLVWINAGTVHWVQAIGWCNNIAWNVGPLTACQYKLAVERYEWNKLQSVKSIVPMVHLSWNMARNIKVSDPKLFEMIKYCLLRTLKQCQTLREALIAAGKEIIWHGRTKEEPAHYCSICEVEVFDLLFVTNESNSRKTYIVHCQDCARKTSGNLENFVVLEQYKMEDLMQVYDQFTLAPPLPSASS
UniProt Q13547, sequence (Q13547 whole entry, looked up): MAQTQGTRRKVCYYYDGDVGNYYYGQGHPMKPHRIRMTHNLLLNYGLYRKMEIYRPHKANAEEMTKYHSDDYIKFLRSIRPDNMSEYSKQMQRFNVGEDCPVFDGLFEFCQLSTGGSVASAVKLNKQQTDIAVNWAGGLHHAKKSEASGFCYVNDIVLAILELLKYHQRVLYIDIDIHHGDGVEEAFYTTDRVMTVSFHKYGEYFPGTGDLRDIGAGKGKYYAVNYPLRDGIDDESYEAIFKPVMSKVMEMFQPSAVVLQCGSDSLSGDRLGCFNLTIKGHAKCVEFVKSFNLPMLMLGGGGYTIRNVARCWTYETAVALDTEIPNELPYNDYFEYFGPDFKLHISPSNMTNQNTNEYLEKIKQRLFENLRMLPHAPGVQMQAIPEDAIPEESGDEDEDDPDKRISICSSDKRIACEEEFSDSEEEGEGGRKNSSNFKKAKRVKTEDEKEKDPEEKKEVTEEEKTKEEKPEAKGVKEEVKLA
UniProt Q99729, sequence (Q99729 whole entry, looked up): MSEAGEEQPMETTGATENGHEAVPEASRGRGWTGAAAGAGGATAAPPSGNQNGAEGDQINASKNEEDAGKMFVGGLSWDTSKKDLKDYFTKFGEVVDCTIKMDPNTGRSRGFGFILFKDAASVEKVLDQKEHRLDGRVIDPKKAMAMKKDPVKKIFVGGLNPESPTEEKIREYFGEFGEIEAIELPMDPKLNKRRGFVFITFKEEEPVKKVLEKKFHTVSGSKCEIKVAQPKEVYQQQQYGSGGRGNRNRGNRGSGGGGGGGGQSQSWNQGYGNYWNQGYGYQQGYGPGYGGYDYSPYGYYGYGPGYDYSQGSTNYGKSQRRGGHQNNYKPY

Row | Target | log2 fold change (vemurafenib) | log2 fold change [1] | log2 fold change (barasertib) | log2 fold change [2] | log2 fold change (volasertib) | log2 fold change [3] | log2 fold change [4] | log2 fold change [5] | log2 fold change (saracatinib) | log2 fold change (sotrastaurin) | log2 fold change (alvocidib) | log2 fold change (Tubastatin A) | log2 fold change [6] | log2 fold change (defactinib) | log2 fold change [7] | log2 fold change (encorafenib) | log2 fold change [8] | log2 fold change (alisertib) | log2 fold change [9] | log2 fold change (gefitinib)
1 | HNRNPAB isoform 3 (UniProt Q99729) | 0.018 | -0.001 | -0.003 | 0.033 | 0.019 | 0.011 | -0.096 | -0.004 | 0.027 | -0.013 | -0.018 | 0.021 | -0.018 | 0.017 | 0.043 | -0.012 | -0.016 | -0.035 | 0 | 0.03
2 | INPPL1 (UniProt O15357) | 0.023 | 0.01 | 0.028 | -0.02 | -0.047 | 0.095 | -0.017 | -0.06 | 0.005 | 0.019 | -0.001 | -0.177 | 0.039 | 0 | -0.001 | 0.009 | 0.037 | 0.036 | -0.013 | 0.01
3 | HELQ (UniProt Q8TDG4) | 0.12 | -0.064 | 0.036 | 0.048 | 0.01 | -0.044 | 0.038 | -0.104 | -0.058 | 0.057 | 0.059 | -0.016 | 0.045 | 0.037 | 0.054 | 0.046 | 0.09 | 0.132 | -0.041 | -0.177
4 | GSTZ1 (UniProt G3V4T6) | -0.013 | -0.024 | 0.018 | -0.101 | -0.02 | -0.029 | -0.116 | 0.087 | -0.012 | -0.018 | -0.016 | 0.018 | 0.01 | 0.061 | 0.028 | -0.045 | 0.35 (active) | 0.023 | 0.049 | 0.002
5 | HDAC1 (UniProt Q13547) | 0.01 | 0.022 | -0.001 | -0.004 | -0.019 | 0.03 | -0.036 | -0.001 | 0.014 | -0.011 | 0.003 | -0.027 | -0.015 | 0.014 | -0.012 | 0.006 | 0.04 | 0.017 | -0.031 | 0.004
6 | GLUL (UniProt P15104) | -0.055 | 0.012 | -0.026 | -0.028 | -0.024 | 0.021 | 0.326 | -0.058 | -0.004 | 0.016 | 0.011 | 0.015 | 0.034 | 0.027 | -0.125 | -0.002 | 0.029 | 0.002 | -0.019 | -0.004
7 | INPP4A (UniProt Q96PE3) | -0.03 | 0.011 | 0.382 (active) | -0.017 | -0.034 | 0.031 | 0.021 | 0.015 | -0.025 | -0.008 | -0.032 | -0.051 | 0.033 | 0.046 | 0.009 | 0.01 | -0.019 | -0.026 | 0.01 | -0.033
8 | HSD17B10 (UniProt Q99714) | 0.017 | -0.016 | -0.021 | -0.006 | -0.015 | -0.022 | -0.081 | 0.024 | -0.022 | -0.014 | -0.02 | -0.077 | 0.004 | -0.029 | 0.05 | -0.035 | 0.141 | 0.013 | -0.009 | -0.021
9 | KDM1A (UniProt O60341) | 0.021 | 0.004 | 0.014 | -0.011 | -0.046 | -0.011 | -0.065 | -0.016 | -0.001 | 0.005 | -0.034 | -0.067 | -0.023 | -0.003 | 0.013 | 0.003 | 0.095 | 0.012 | 0.001 | 0.006
10 | HAUS6 (UniProt Q7Z4H7) | 0.004 | 0.092 | 0.025 | 0.012 | -0.068 | 0.015 | -0.063 | 0.014 | 0.01 | 0.022 | -0.043 | -0.084 | 0.008 | 0.031 | -0.004 | 0.031 | -0.025 | 0.03 | 0.019 | 0.017
11 | KDM6A (UniProt O15550) | -0.045 | 0.006 | 0.017 | 0.035 | -0.036 | -0.017 | 0.089 | 0.067 | 0.029 | -0.01 | -0.057 | -0.057 | 0.041 | -0.048 | 0.006 | 0.054 | 0.018 | -0.025 | -0.005 | -0.011
12 | HSPA8 (UniProt E9PK54) | -0.047 | 0.014 | -0.113 | -0.071 | -0.056 | 0.08 | -0.144 | 0.052 | 0.108 | 0.028 | -0.047 | 0.036 | -0.066 | -0.041 | -0.05 | -0.025 | -0.004 | -0.016 | 0.016 | -0.051
